From PubChem
Compounds with a hit are over-represented: about 6.2% of the library has one in this group of screens.
LASV entry inh: blocks Lassa virus binding to or entry into cells; hit rate 1.2% among 300,000; Potency, µM (series often up to 37.9 µM), for the others: at the highest dose activity change, negative = inhibition, actives largely listed as inhibitors; Lassa virus pseudotype entry inhibition, cell reporter; calls by dose curve; tested in HEK293 cells; further: potency means the concentration at half of the fitted maximal effect; nearly all actives have a fitted effect of over 50% in size
HCMV inh: blocks human cytomegalovirus replication | HFF cells, HCMV-luciferase reporter, 72 h; stronger effect = lower value | activity change, negative = inhibition, % at 57.5 µM | AID 1259415 | hit rate 4.5% among 410,000; in the data active means activity change below about -60%; inconclusive means no clear call, values can overlap the other calls; inactive means above about -39%
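Screen run at 2 compound doses on HFFs infected with reporter HCMV, MOI 1 PFU/cell. Luciferase activity from cell lysates at 72 h post infection gave inhibition relative to buffer-only and Salinomycin wells.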
Marburg entry inh: blocks Marburg virus binding to or entry into cells; hit rate 1.8% among 300,000; Marburg virus pseudotyped entry inhibition, cell reporter; Potency, µM (highest dose often 37.8 µM), for inactives: top-dose activity change, negative = inhibition, hits mostly inhibitors; calls by dose curve; tested in HEK293 cells; further: potency means the concentration at half of the fitted maximal effect
FMDV inh: blocks foot and mouth disease virus; FMDV antiviral cell-based qHTS; Potency, µM (doses to about 57.9 µM), for inactives: at the top dose activity change, negative = inhibition, usual class: inhibitors; hit rate 1.2% among 410,000; calls by dose curve; tested in HEK293T cells; further: read-out not given here; potency means the concentration at half of the fitted maximal effect; nearly all actives have a fitted effect of over 45% in size
* marks the source's active call; other numbers are inactive results; ? = inconclusive; · = not tested or not shown; + = active, no number; [ ] = remark or other dose. On the % scale 0 is the no-effect control and ±100 the full control effect.

SMILES	LASV entry inh	HCMV inh	Marburg entry inh	FMDV inh
O=C1C2CCCN2C(c2cccs2)N1c1ccc(Cl)cc1 (stereo not given)	7.3µM*	-74*	?	13%
COc1cccc(NC(=O)CC(=O)Nc2ccc3nc4n(c(=O)c3c2)CCCCC4)c1	16%[46.1 µM]	-72*	4%[46.1 µM]	-10%
CCCCc1ccc(C(=O)N/C(=C\c2ccc(C)cc2)C(=O)NC2CCCCC2)cc1	16%[46.1 µM]	10	·	-1%
Cc1ccc(CCNC(=O)c2ccc(CNS(=O)(=O)c3ccccc3)cc2)cc1	?	3	10%[46.1 µM]	0%
CCC(CO)[n+]1c(C)cc(/C=C2\Sc3ccccc3N2Cc2ccccc2)cc1C (stereo not given)	?	-100*	?	10µM*
O=[N+]([O-])c1cccc2c(N3CCCC3)ccnc12	?	-106*	?	?
CCSCCc1nnc(NC(=O)Nc2cccc(C(F)(F)F)c2)s1	·	-83*	·	?
CC(C)(C)C(=O)/C(=C/c1ccc(Cl)cc1)n1cncn1	·	-102*	·	16µM*
Cc1ccc(O)c(CC(C)C)n1	-1%	-7	-22%	-13%
O=C(c1cc(=O)[nH]c2ccccc12)N1CCc2ccccc2C1	2%	34	4%	9%
O=C(CN1c2ccccc2S(=O)(=O)c2ccccc21)Nc1ccccc1Cl	?	20	·	-10%
COc1ccccc1N(CC(=O)NCCSCc1ccccc1)S(=O)(=O)c1ccccc1	·	-73*	·	?
Cn1c2c(c(=O)n(C)c1=O)C(C(F)(F)F)(C(F)(F)F)N=C(c1ccc(Cl)cc1)N2	2.8µM*	·	1µM*	2.2µM*
CCC(=O)N1c2ccc(S(=O)(=O)CCC(=O)NCc3cccs3)cc2CC1C (stereo not given)	2%	58	?	-13%
CC(=O)c1c(C)[nH]c(C(=O)CSc2nc3ccccc3n2C)c1C	?	-78*	?	-31%
Cc1ccc(S(=O)(=O)NC(C)(C)CN2CCc3ccccc3C2)cc1	·	31	·	-13%
CC1(C)CC(N2CCCCC2)=CC(=[N+]2CCCCC2)C1	?	-95*	?	?
C=CC[C@]12C=C(OC)C(=O)C(OC)=C1O[C@@H](c1ccc3c(c1)OCO3)[C@H]2C	·	31	·	-18%
O=C(Nc1ccc(Cl)c(S(=O)(=O)N2CCOCC2)c1)c1cn2ccccc2n1	?	-24	31%[46.1 µM]	20µM*
C[C@H]1CN([C@@H](C)CO)C(=O)Cc2cc(NC(=O)CCC(F)(F)F)ccc2O[C@H]1CN(C)C(=O)Nc1ccc(F)cc1	·	0	·	-8%
CN(C)C(=O)CCc1ccc2c3c([nH]c2c1)[C@]1(C)[C@@H](C(=O)N2CCCCC2)C[C@H](CC(=O)NCC24CC5CC(CC(C5)C2)C4)C(=O)N1CC3	·	-90*	0%	-26%
O=C(Nc1nonc1-c1ccc(Cl)cc1)c1ccccc1F	10%[46.1 µM]	-68*	?	-25%
O=C(NNc1ccccc1Br)C(O)(c1cccc(C(F)(F)F)c1)c1cccc(C(F)(F)F)c1	?	-99*	?	35µM*
CCc1[nH]nc2c1C(C(C)C)C(C#N)=C(N)O2 (stereo not given)	17%	-20	1%	32µM*
Cc1ccc(Sc2ncnc(N)c2[N+](=O)[O-])cc1	0%	-17	-42%	0%
SMILES	LASV entry inh	HCMV inh	Marburg entry inh	FMDV inh
O=C(c1ccc(Nc2nc3ccccc3n3nnnc23)cc1)N1CCN(c2cccc(C(F)(F)F)c2)CC1	12%[46.1 µM]	-3	-7%[46.1 µM]	-24%
CCCOc1ccc(S(=O)(=O)n2cc(Br)c(=O)[nH]c2=O)cc1	3%	41	7%	·
CSc1nc(Nc2ccc(Cl)cc2)c(C#N)c(=O)[nH]1	-6%	48	-1%	-18%
COc1ccc(-c2ccc(SC)nn2)cc1	3.5µM*	-19	?	-70%
Cc1ccc(OCCC(=O)NCCc2ccc(S(N)(=O)=O)cc2)cc1	-7%	-36	28%	-10%
CCCS(=O)(=O)NC(=O)C1(C)CCCN(C(=O)c2c(-c3ccccc3)noc2C)C1 (stereo not given)	·	-63*	·	-6%
Cc1ccc(N(C(=O)CNC(=O)c2ccco2)C(C(=O)NC2CCCC2)c2ccncc2)cc1C (stereo not given)	·	-67*	-1%[46.1 µM]	-3%
COc1ccc([C@H]2C[C@@H](O)[C@H](n3cc(C4CC4)nn3)CN2CC2CCCCC2)cc1	·	-4	·	-22%
Cc1ccc(Oc2cccc3c2S(=O)(=O)N([C@H](C)c2ccccc2)C[C@@H](COCc2ccccc2)O3)cc1	·	-78*	·	·
CCN(c1ccccc1)S(=O)(=O)c1cc(C(=O)Nc2cccc(Cl)c2)ccc1F	13µM*	-95*	?	20µM*
Oc1ccc(-c2nc3c4c(ncn3n2)-c2ccccc2CC42CCCC2)cc1	9%	-65*	1%	25µM*
COc1ccc(/C=N/NC(=O)CC#N)cc1Oc1nc(Cl)ncc1F	·	-19	·	-21%
CN(C)c1nc(Nc2ccccc2)nc(N(C)C)n1	22%	50	3.5µM*	-1%
CN1CCN(Cc2cc(Cl)c3cccnc3c2OC(=O)c2cccs2)CC1	-22%	?	?	-19%
Cc1cc(C(=O)CSc2nnc(N)s2)c(C)n1Cc1cccs1	0.35µM*	-34	1.6µM*	-71%
O=C(CCCN1C(=O)/C(=C/c2cccs2)SC1=S)Nc1cc([N+](=O)[O-])ccc1O	·	-73*	·	-11%
Cc1cccc(C)c1Nc1sc(C(=O)c2ccccc2)c(N)c1S(=O)(=O)c1ccccc1	?	-62*	·	-18%
N#C/C(=C(/O)COC(=O)c1ccc2c(c1)OCCO2)c1nc2ccccc2[nH]1	?	8	-6%	29%
CN(C)CCOC1(Cc2ccc(F)cc2)CCC(C(C)(C)C)CC1 (stereo not given)	?	?	11µM*	-28%
CC1=CC(C)[C@H](/C=N/n2c(=O)[nH]c3c([nH]c4ccc(Br)cc43)c2=O)C(C)C1 (stereo not given in full)	?	-74*	-25%	-28%
Cc1cccc(N2CCN(C(=O)c3ccc(S(=O)(=O)N(C)c4ccccc4)cc3)CC2)c1C	4.5µM*	?	?	?
COc1cc(Cl)c(C)cc1NC(=O)COc1cc(C)nc(C(C)C)n1	16%	-17	-1%	-2%
c1ccc(-c2cn3c4c(sc3n2)CCCC4)cc1	?	?	1.1µM*	-52%
CCCCn1c(N)c(-c2nc3ccccc3s2)c2c([N+](=O)[O-])nn(CC)c(=O)c21	?	-29	?	1%
Cc1c(NCc2ccccc2O)c(=O)n(-c2ccccc2)n1C	·	3	·	-6%
SMILES	LASV entry inh	HCMV inh	Marburg entry inh	FMDV inh
COc1ccc(NC(=O)c2ccc(-c3c(C)noc3C)c3ccoc23)cn1	·	36	·	-2%
COc1ccc(OC)c(S(=O)(=O)N2CCC(C(=O)Nc3cccc(C)c3)CC2)c1	3%	-61*	-27%	·
CC(C)(C)c1ccc(-c2n[nH]c(=S)n2C2CCCC2)cc1	?	-91*	?	?
COc1ccc(-c2cn(-c3ccc(Br)cc3)c3[n+]2CCS3)cc1	-5%	-90*	-25%	?
C/C(CC(=O)NCc1ccc(Cl)cc1)=N\NC(=O)Cc1ccccc1	0%	10	?	5%
CC(=O)c1ccc(NC(=O)CCC(=O)OCC(=O)c2cccc([N+](=O)[O-])c2)cc1	12%	·	-22%[46.1 µM]	1%
CC(=O)Nc1ccc2[nH]c(C)c(CC=C(Cl)Cl)c(=O)c2c1	-5%	51	3%	15%
Oc1ccc(C2=NN(c3ccccc3)C(c3ccc(F)cc3)C2)cc1 (stereo not given)	11µM*	22	?	?
COc1cccc(/C=C2\SC(=S)N(CCCC(=O)N3CCCCC3CCO)C2=O)c1 (stereo not given)	·	-110*	·	-18%
Cc1nnc(SCC(=O)NNC(=O)c2ccc(Cl)cc2)s1	1%	-11	?	-15%
